# Values without a mark were called inactive.
# Test system: Caenorhabditis elegans L1 (N2)
# Assay: survival and reproduction score of C. elegans L1 (0: 0-10 living worms, 1: 11-20, 2: 21-50, 3: >50, 4: overgrown) (score 0-4); higher = more worms, less nematicidal, active = 1 or less; extreme values may be limits of the assay
# Settings: 60 µM; 6 days; temperature: 20 °C
# How it was run: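 In liquid NGM with E. coli HB101, approximately 20 synchronized C. elegans N2 L1s per 96-well well were exposed to compound at 60 µM final (0.6% v/v DMSO) for 6 days at 20 °C with shaking at 200 rpm in sealed plates. Survival and reproduction were judged under a dissection microscope as an ordinal rating of living worms per well. Ratings went from 0 (0–10 worms) to 4 (overgrown, starved) and were averaged over two biological replicates.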
row,SMILES,survival and reproduction score
1,COc1cccc(CSc2nnc(-c3ccco3)n2C)c1,2
2,Cc1ccc(-c2noc(COc3ccccc3C)n2)cc1,4
3,Ic1cccc(-c2nc(-c3cccnc3)no2)c1,4
4,CC(C)CCC(=O)Nc1ccccc1-c1nc(-c2ccncc2)no1,4
5,Clc1ccccc1OCc1nc(-c2ccccn2)no1,4
6,Clc1ccc(SCc2nc(-c3ccccn3)no2)cc1,0.5 (active)
7,Cc1ccc(C)c(-c2nc(-c3cccnc3)no2)c1,0 (active)
8,Cc1ccc(-c2nc(-c3cccc(C(F)(F)F)c3)no2)cc1,3.5
9,Cc1cccc(-c2nnc(SCC(=O)Nc3ccccc3F)o2)c1,4
10,Cc1ccc(-c2nnc(SCC(=O)Nc3ccc(F)cc3)o2)cc1,4
11,CC(C)Oc1ccc(-c2nc(-c3ccccc3)no2)cc1,0 (active)
12,CCOc1ccccc1-c1nc(-c2ccc(F)cc2)no1,4
13,Cn1c(SCc2nc(-c3cccs3)no2)nnc1-c1ccco1,4
14,N#Cc1ccccc1CSc1nnc(-c2ccccc2)o1,4
15,CC(C)Oc1ccc(-c2nc(-c3cccnc3)no2)cc1,0 (active)
16,O=C(CSc1nnc(-c2ccncc2)o1)Nc1cccc(Cl)c1Cl,4
17,Cc1ccc(-c2noc(COc3ccc(Cl)c(C)c3)n2)cc1,4
18,COc1ccc(NC(=O)CSc2nnc(-c3ccccc3C)o2)cc1,4
19,Brc1ccc(-c2noc(-c3ccc4c(c3)OCO4)n2)cc1,4
20,O=C(CSc1nnc(-c2ccco2)o1)Nc1ccc(Br)cc1,4

# Reference: the supplement of paper PMC11219838
